In the supplement of paper PMC10849652 one finds log2 fold change data, which are given here for 39 targets.

Targets with a hit are over-represented here; the source holds about 8,800 in all. About 0.5% of all pairs of compound and target were hits.

UniProt Q96S44, sequence (Q96S44 whole entry, looked up): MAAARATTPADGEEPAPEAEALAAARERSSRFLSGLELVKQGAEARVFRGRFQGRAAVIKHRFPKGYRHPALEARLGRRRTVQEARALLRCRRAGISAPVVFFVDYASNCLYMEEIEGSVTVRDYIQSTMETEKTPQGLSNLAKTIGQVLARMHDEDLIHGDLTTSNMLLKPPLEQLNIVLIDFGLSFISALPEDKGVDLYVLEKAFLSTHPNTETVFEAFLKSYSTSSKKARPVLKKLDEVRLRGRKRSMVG
UniProt P11441, sequence (P11441 whole entry, looked up): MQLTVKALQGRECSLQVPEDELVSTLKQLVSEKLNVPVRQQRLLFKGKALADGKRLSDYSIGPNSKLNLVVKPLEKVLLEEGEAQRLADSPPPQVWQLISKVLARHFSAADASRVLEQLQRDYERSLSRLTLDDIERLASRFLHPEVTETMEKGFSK
UniProt P51668, sequence (P51668 whole entry, looked up): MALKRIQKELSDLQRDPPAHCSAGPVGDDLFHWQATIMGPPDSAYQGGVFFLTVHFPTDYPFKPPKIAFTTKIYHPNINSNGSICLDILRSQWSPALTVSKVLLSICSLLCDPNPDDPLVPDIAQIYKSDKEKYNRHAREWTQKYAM
UniProt P68363, sequence (P68363 whole entry, looked up): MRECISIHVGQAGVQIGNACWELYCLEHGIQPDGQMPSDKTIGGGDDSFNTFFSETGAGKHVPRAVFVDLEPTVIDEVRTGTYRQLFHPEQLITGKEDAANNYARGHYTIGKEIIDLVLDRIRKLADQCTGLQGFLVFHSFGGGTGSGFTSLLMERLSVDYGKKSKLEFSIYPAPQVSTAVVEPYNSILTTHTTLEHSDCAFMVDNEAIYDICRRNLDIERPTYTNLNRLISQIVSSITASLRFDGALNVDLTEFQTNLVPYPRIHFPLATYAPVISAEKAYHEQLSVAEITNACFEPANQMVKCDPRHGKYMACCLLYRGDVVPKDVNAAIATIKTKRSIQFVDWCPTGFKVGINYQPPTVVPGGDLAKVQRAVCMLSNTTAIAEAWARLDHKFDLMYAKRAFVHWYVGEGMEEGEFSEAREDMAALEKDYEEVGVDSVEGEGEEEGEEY
UniProt Q8WUH2, sequence (Q8WUH2 whole entry, looked up): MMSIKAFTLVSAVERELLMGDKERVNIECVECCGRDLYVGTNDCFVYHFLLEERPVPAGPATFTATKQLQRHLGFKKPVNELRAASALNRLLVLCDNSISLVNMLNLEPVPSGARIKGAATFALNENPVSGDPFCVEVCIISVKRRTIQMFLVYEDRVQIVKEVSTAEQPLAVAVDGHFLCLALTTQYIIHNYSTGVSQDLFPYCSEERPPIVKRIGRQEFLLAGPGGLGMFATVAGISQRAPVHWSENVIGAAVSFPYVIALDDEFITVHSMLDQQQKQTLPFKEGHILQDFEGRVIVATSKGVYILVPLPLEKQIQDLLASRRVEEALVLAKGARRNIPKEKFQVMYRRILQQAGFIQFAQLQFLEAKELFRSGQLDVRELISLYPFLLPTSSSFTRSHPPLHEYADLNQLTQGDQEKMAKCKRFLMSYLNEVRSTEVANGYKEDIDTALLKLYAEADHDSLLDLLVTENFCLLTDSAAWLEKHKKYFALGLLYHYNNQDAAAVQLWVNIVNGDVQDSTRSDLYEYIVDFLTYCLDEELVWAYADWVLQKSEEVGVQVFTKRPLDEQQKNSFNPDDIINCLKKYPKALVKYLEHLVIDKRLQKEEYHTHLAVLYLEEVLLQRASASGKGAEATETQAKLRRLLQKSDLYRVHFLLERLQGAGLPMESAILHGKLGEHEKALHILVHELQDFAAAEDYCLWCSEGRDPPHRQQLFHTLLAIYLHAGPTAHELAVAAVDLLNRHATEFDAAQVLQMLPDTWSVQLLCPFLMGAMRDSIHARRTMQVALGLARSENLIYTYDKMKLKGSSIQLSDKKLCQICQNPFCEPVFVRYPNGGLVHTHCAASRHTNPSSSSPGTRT
UniProt P07437, sequence (P07437 whole entry, looked up): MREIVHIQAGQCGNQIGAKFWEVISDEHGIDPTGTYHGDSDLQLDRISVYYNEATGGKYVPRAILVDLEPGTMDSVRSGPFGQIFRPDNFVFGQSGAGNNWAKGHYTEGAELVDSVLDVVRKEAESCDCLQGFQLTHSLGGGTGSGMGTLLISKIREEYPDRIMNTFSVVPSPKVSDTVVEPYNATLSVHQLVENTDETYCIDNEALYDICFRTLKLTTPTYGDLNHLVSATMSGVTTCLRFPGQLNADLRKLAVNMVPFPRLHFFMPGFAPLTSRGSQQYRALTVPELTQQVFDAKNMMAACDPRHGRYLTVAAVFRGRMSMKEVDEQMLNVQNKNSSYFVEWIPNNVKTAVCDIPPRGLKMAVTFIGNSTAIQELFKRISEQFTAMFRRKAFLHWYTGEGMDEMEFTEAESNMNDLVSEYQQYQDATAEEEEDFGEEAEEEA
UniProt A6NHL2, sequence (A6NHL2 whole entry, looked up): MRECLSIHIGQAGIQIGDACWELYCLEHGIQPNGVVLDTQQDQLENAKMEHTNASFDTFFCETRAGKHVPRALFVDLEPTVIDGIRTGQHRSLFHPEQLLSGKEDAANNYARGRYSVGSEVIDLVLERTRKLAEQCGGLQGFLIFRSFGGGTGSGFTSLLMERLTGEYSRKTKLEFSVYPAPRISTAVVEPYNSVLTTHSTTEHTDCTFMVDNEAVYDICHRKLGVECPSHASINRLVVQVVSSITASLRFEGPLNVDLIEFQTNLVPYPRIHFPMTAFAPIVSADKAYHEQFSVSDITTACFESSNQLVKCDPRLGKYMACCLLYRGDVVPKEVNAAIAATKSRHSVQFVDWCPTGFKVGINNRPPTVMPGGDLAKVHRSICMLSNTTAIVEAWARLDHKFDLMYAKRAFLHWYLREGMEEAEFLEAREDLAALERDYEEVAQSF
UniProt Q9Y4R8, sequence (Q9Y4R8 whole entry, looked up): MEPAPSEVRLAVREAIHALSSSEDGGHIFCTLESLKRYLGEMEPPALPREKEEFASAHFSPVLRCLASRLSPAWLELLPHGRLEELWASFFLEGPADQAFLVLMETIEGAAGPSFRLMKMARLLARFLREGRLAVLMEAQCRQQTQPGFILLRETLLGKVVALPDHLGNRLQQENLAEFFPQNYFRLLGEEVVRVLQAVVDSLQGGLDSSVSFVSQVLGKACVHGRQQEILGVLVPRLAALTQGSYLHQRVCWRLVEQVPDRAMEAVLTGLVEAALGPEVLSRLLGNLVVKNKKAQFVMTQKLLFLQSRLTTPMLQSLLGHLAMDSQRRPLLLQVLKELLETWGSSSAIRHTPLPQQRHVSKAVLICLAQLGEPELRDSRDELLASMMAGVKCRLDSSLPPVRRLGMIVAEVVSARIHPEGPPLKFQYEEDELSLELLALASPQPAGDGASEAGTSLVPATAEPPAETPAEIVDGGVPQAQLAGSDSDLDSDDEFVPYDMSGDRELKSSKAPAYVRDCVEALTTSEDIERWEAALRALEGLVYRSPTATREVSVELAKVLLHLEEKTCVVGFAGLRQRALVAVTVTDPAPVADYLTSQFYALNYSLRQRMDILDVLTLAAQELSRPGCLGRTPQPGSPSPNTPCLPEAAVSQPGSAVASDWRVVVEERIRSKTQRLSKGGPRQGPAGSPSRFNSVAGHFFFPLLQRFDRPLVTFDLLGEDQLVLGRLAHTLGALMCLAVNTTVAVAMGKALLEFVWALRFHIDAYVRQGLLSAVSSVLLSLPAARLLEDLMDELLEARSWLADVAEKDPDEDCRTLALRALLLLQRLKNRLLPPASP
UniProt Q12800, sequence (Q12800 whole entry, looked up): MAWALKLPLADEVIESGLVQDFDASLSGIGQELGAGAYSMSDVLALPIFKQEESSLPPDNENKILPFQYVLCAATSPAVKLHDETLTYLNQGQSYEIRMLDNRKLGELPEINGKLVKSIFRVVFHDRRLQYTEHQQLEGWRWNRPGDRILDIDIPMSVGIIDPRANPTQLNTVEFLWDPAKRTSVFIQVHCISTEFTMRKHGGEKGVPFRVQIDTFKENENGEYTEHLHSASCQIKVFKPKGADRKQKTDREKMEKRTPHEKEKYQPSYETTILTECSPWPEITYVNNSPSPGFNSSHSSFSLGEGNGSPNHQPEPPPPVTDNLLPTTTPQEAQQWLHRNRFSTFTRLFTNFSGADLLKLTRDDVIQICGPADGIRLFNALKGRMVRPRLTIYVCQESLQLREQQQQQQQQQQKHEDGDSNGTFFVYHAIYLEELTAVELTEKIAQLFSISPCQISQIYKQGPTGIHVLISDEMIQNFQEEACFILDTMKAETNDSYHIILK
UniProt Q96DX7, sequence (Q96DX7 whole entry, looked up): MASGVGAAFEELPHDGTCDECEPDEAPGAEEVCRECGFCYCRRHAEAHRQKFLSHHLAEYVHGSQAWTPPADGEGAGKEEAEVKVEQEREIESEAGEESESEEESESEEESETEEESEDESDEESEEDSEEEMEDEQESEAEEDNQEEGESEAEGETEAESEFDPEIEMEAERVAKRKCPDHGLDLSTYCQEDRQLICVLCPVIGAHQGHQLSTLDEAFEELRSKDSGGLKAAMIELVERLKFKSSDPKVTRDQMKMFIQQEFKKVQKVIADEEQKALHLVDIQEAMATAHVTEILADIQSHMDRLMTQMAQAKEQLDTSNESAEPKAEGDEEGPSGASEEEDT
UniProt P43897, sequence (P43897 whole entry, looked up): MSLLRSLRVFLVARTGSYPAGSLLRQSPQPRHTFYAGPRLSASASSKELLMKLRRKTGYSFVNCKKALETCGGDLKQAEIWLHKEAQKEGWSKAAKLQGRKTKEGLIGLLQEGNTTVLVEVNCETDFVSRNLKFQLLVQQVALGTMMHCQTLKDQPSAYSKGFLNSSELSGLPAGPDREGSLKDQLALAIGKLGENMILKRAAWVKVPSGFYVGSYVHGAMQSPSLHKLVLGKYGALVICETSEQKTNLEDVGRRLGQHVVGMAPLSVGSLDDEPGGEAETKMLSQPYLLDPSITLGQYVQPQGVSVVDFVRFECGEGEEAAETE
UniProt O14933, sequence (O14933 whole entry, looked up): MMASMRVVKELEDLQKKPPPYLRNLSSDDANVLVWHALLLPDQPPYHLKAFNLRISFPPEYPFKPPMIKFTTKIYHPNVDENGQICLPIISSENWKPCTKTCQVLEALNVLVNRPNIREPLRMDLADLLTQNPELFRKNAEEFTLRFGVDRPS

Compound in one experiment: CC1=C(SC2=C1C(=N[C@H](C3=NN=C(N32)C)CC(=O)N)C4=CC=C(C=C4)Cl)C
The experiment in a line: log2 fold change, soluble protein after heating vs DMSO (PISA); higher = thermal stabilisation; K562 lysate, 10 uM; active = over 0.2 and 3.5 SD of the protein, either way, in both replicates (recomputed). The method in brief:
(§1)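 K562 pellets were dounce-homogenised in PBS pH 7.4 with 1 mM MgCl2, and the crude extract at 1 mg/mL protein was treated with 10 μM compound for 30 min. Aliquots were heated for 3 min across 48°C-58°C, pooled, and brought to 0.5% NP-40 at 4°C; soluble protein was the supernatant after 21,000xg for 90 min. Soluble protein was quantified by TMTpro 16plex LC-MS/MS with channel sums equalised, and reported as log2 fold change in thermal stability against DMSO controls, with values from duplicates.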
Turning to TTLL12 (UniProt V9GY16), the log2 fold change is 0.606 (inactive).

With TGFBRAP1 (UniProt Q8WUH2), the log2 fold change is 0.024 (inactive).

As for TPX2 (UniProt Q9ULW0), the log2 fold change is -0.006 (inactive).

UBL4A (UniProt P11441): the log2 fold change was -0.003 (inactive).

In the case of TRAPPC12 (UniProt Q8WVT3), the log2 fold change is -0.016 (inactive).

Regarding TNPO3 (UniProt Q9Y5L0), the log2 fold change was 0.07 (inactive).

For UCHL5 isoform 3 (UniProt Q9Y5K5), the log2 fold change is 0.033 (inactive).

With UBE3B (UniProt Q7Z3V4), the log2 fold change was -0.144 (inactive).

As for TFCP2 (UniProt Q12800), the log2 fold change was -0.013 (inactive).

For TFPI (UniProt P10646), the log2 fold change was -0.116 (inactive).

For the target TMEM161B (UniProt Q8NDZ6), the log2 fold change is -0.052 (inactive).

On to TUBGCP4 (UniProt Q9UGJ1), for which the log2 fold change is 0.019 (inactive).

As for UBE2L6 (UniProt O14933), the log2 fold change was 0 (inactive).

Consider TSFM (UniProt P43897), for which the log2 fold change is 0.007 (inactive).

TELO2 (UniProt Q9Y4R8): the log2 fold change is -0.012 (inactive).

On to TRIM25 (UniProt Q14258), for which the log2 fold change was 0.001 (inactive).

TBL2 (UniProt Q9Y4P3): the log2 fold change is 0.057 (inactive).

As to UBE2D1 (UniProt P51668), the log2 fold change is 0.066 (inactive).

For the target TMEM177 (UniProt Q53S58), the log2 fold change is -0.009 (inactive).

For the target TP53RK (UniProt Q96S44), the log2 fold change is 0.021 (inactive).

Turning to TRIM33 (UniProt H0Y612), the log2 fold change is 0.008 (inactive).

Regarding TRIM11 (UniProt Q96F44), the log2 fold change is 0.035 (inactive).

Consider TRIM44 (UniProt Q96DX7), for which the log2 fold change is -0.126 (inactive).

On to TTI1 (UniProt O43156), for which the log2 fold change is -0.011 (inactive).

As to TRNAU1AP (UniProt Q9NX07), the log2 fold change is -0.008 (inactive).

With TUBA1B (UniProt P68363), the log2 fold change was 0.014 (inactive).

In the case of TUBB (UniProt P07437), the log2 fold change was 0.027 (inactive).

For the target TK1 (UniProt P04183), the log2 fold change was 0.037 (inactive).

On to TTLL12 (UniProt Q14166), for which the log2 fold change was 0.013 (inactive).

Take TPM4 isoform 2 (UniProt P67936): the log2 fold change is -0.012 (inactive).

On to TPP2 (UniProt P29144), for which the log2 fold change was 0.008 (inactive).

TTF2 (UniProt Q9UNY4): the log2 fold change is 0.029 (inactive).

With TUBGCP5 (UniProt Q96RT8), the log2 fold change was 0.088 (inactive).

For the target TUBAL3 (UniProt A6NHL2), the log2 fold change is -0.051 (inactive).

As for TMEM199 (UniProt Q8N511), the log2 fold change was -0.002 (inactive).

TESC (UniProt Q96BS2): the log2 fold change was -0.131 (inactive).

In the case of TRMT10A (UniProt Q8TBZ6), the log2 fold change was 0.099 (inactive).

For the target TMPO (UniProt P42166), the log2 fold change was 0.015 (inactive).

Regarding TIMELESS (UniProt Q9UNS1), the log2 fold change is 0.011 (inactive).

Compound in a further experiment: CC1=C2C(=CC=C1)N=C(N(C2=O)C3=CC=CC=C3C)CN4C=NC5=C(N=CN=C54)N
The description is as above. A digest of the protocol: as §1
With TTLL12 (UniProt V9GY16), the log2 fold change is 0.066 (inactive).

TGFBRAP1 (UniProt Q8WUH2): the log2 fold change is 0 (inactive).

As to TPX2 (UniProt Q9ULW0), the log2 fold change was 0.008 (inactive).

Turning to UBL4A (UniProt P11441), the log2 fold change was -0.017 (inactive).

In the case of TRAPPC12 (UniProt Q8WVT3), the log2 fold change was -0.023 (inactive).

With TNPO3 (UniProt Q9Y5L0), the log2 fold change was -0.003 (inactive).

UCHL5 isoform 3 (UniProt Q9Y5K5): the log2 fold change is 0.01 (inactive).

Regarding UBE3B (UniProt Q7Z3V4), the log2 fold change is -0.047 (inactive).

As to TFCP2 (UniProt Q12800), the log2 fold change was 0.004 (inactive).

On to TFPI (UniProt P10646), for which the log2 fold change is -0.16 (inactive).

Turning to TMEM161B (UniProt Q8NDZ6), the log2 fold change was -0.076 (inactive).

Take TUBGCP4 (UniProt Q9UGJ1): the log2 fold change is 0.012 (inactive).

Regarding UBE2L6 (UniProt O14933), the log2 fold change was -0.068 (inactive).

In the case of TSFM (UniProt P43897), the log2 fold change is 0.027 (inactive).

As for TELO2 (UniProt Q9Y4R8), the log2 fold change is -0.019 (inactive).

In the case of TRIM25 (UniProt Q14258), the log2 fold change was 0.001 (inactive).

Take TBL2 (UniProt Q9Y4P3): the log2 fold change was 0.033 (inactive).

With UBE2D1 (UniProt P51668), the log2 fold change is 0.02 (inactive).

TMEM177 (UniProt Q53S58): the log2 fold change is 0.015 (inactive).

With TP53RK (UniProt Q96S44), the log2 fold change was -0.003 (inactive).

On to TRIM33 (UniProt H0Y612), for which the log2 fold change was 0.05 (inactive).

As to TRIM11 (UniProt Q96F44), the log2 fold change was 0.04 (inactive).

Consider TRIM44 (UniProt Q96DX7), for which the log2 fold change was -0.061 (inactive).

For the target TTI1 (UniProt O43156), the log2 fold change was -0.004 (inactive).

TRNAU1AP (UniProt Q9NX07): the log2 fold change was 0.195 (inactive).

On to TUBA1B (UniProt P68363), for which the log2 fold change is 0.004 (inactive).

For TUBB (UniProt P07437), the log2 fold change is -0.005 (inactive).

On to TK1 (UniProt P04183), for which the log2 fold change was -0.017 (inactive).

TTLL12 (UniProt Q14166): the log2 fold change was 0.011 (inactive).

Regarding TPM4 isoform 2 (UniProt P67936), the log2 fold change was 0.02 (inactive).

As to TPP2 (UniProt P29144), the log2 fold change is -0.002 (inactive).

As to TTF2 (UniProt Q9UNY4), the log2 fold change is 0.003 (inactive).

With TUBGCP5 (UniProt Q96RT8), the log2 fold change was 0.039 (inactive).

As to TUBAL3 (UniProt A6NHL2), the log2 fold change is 0.045 (inactive).

As for TMEM199 (UniProt Q8N511), the log2 fold change is 0.07 (inactive).

With TESC (UniProt Q96BS2), the log2 fold change was -0.001 (inactive).

With TRMT10A (UniProt Q8TBZ6), the log2 fold change was -0.025 (inactive).

Take TMPO (UniProt P42166): the log2 fold change is 0.015 (inactive).

With TIMELESS (UniProt Q9UNS1), the log2 fold change is 0.01 (inactive).
